Bioassay records deposited in PubChem by Broad Institute.
Pf Dd2 growth = P. falciparum Dd2 growth inhibitors, primary screen, SYBR Green fluorescence, single dose replicates; 72 h; stronger effect = lower value; activity change, % at 10 µM; 2.3% of 94,000 active; in the data active = activity change below about -80%; inconclusive = no clear call, values can overlap the other calls
T cruzi growth-1 = T. cruzi intracellular proliferation inhibitors, primary screen, cell-based, beta-gal Tulahuen parasites, NIH3T3 host, luminescence; T. cruzi beta-gal in NIH3T3, GalScreen luminescence, 90 h; 5.9% of 77,000 active; inhibition, % at 8.34 µM;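 active = mean inhibition above about 93%, with at least 55% of replicates each passing it, limit read from the data, passing the limit was not always enough; inconclusive = only one of those two conditions holds; inactive = neither condition holds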
C diff HTS = C. difficile growth inhibitors, primary screen, HTS; Clostridium difficile clinical isolate growth, OD600, 24 h; stronger effect = lower value; growth activity, negative = inhibition, % at 16 µg/mL (by protocol); 0.25% of 86,000 active;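 active = mean growth activity at or below -80% and every replicate also at or below -80%; inconclusive = mean at or below -80% but some replicate above -80%; inactive = mean growth activity above -80%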
T cruzi growth-2 = T. cruzi intracellular proliferation inhibitors, confirmation, cell-based, NIH3T3 host, beta-gal parasite, luminescence, cherry-pick; shares compounds with T cruzi growth-1; T. cruzi beta-gal in NIH3T3, GalScreen luminescence, 90 h; inhibition, % at 8.35 µM; 72% of 5,600 active; AID 651739, 2012;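 active = mean replicate inhibition above about 95% and at least 55% of replicates individually reaching it, limit read from the data; inconclusive = only one of the two criteria is met; inactive = neither criterion is met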
T cruzi growth-3 = inhibitors of intracellular T. cruzi replication, confirmation, NIH3T3 host cells, beta-gal parasites, cherry-pick, set 2; shares compounds with T cruzi growth-1; T. cruzi beta-gal in NIH3T3, GalScreen luminescence, 90 h; inhibition, % at 2.09 µM; 21% of 5,600 active; AID 651740, 2012;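 active = mean inhibition above about 95%, with at least 55% of replicates also reaching it, limit read from the data; inconclusive = meets just one of the two conditions; inactive = meets neither condition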
NIH3T3 tox = cytotoxicity in mouse NIH/3T3 fibroblasts, confirmation, cytotoxicity control for T. cruzi proliferation inhibitor project, cell-based, cherry-pick, single point; shares compounds with T cruzi growth-1; NIH/3T3 viability, CellTiter-Glo ATP luminescence, 90 h; cytotoxicity (signal decrease), % at 8.35 µM; 14% of 5,600 active; AID 651742, 2012;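 active = mean signal decrease across replicates above about 35% based on untreated-well scatter, with enough replicates individually passing, limit read from the data; inconclusive = no rule stated though some were filed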
3T3 cytotox 2 = NIH/3T3 fibroblast cytotoxicity, confirmation, cytotoxicity control, cell-based, cherry-pick, single point, set 2 | shares compounds with T cruzi growth-1 | NIH/3T3 viability, CellTiter-Glo ATP luminescence, 90 h | inhibition, % at 24.9 µM | 56% of 5,600 active | AID 651744, 2012;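 active = mean loss of cell viability signal at or above a set limit, and enough replicates individually reaching it; inconclusive = meets only the mean limit or only the replicate share; inactive = meets neither condition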
Each line names hits and unclear results; the compound was inactive in the other large screens (follow-up assays come after a bar, where shown). An excerpt weighted towards active compounds, which were near 6.8% of everything screened.

O=C(O)[C@@H]1[C@@H](CO)[C@@H]2Cn3c(ccc(-c4ccncc4)c3=O)[C@H]1N2C(=O)C1CCC1	none
CCCNC(=O)N1[C@@H]2c3ccc(-c4cccc(C(=O)N(C)C)c4)c(=O)n3C[C@H]1[C@H](CO)[C@H]2C(=O)O	none (no result: T cruzi growth-1)
CN1[C@@H]2c3cccc(=O)n3C[C@H]1[C@H](CO)[C@H]2C(=O)NCC1CC1	none (no result: Pf Dd2 growth)
O=C(Cc1ccccn1)N1CCCCN2[C@@H](CO)[C@@H](c3ccc(-c4ccccc4)cc3)[C@@H]2C1	T cruzi growth-1 113 | T cruzi growth-2 inconclusive | T cruzi growth-3 inactive | NIH3T3 tox inactive | 3T3 cytotox 2 inactive
O=C(Cc1ccccn1)N1CCCCN2[C@H](C1)[C@H](c1ccc(Br)cc1)[C@@H]2CO	none
CN(C)CC#Cc1ccc([C@@H]2[C@@H](CO)N3CCCCN(C(=O)Cc4ccccn4)C[C@H]23)cc1	T cruzi growth-1 114 | T cruzi growth-2 inactive | T cruzi growth-3 inactive | NIH3T3 tox inactive | 3T3 cytotox 2 inactive
CCCNC(=O)[C@H]1[C@H](CO)[C@H]2Cn3c(cccc3=O)[C@H]2N1CC	none (no result: T cruzi growth-1)
CC=Cc1ccc2n(c1=O)C[C@H]1[C@H](CO)[C@@H](C(=O)O)[C@@H]2N1S(=O)(=O)c1ccccc1C (mixture of isomers)	none
COC(=O)[C@@H]1[C@@H](CO)[C@@H]2Cn3c(ccc(-c4ccccc4)c3=O)[C@H]1N2CCc1ccccc1	none
CN(C)CC#Cc1ccc([C@@H]2[C@@H](CO)N3CCCCN(C(=O)Cc4ccccn4)C[C@@H]23)cc1	none
CCCNC(=O)N1[C@@H]2Cn3c(ccc(-c4cccc(C(=O)N(C)C)c4)c3=O)[C@H]1[C@@H](C(=O)O)[C@@H]2CO	none (no result: T cruzi growth-1)
COC(=O)[C@@H]1[C@@H](CO)[C@@H]2Cn3c(cccc3=O)[C@@H]2N1CC1CC1	none
CN(C)CC#Cc1ccc([C@H]2[C@@H](CO)N3CCCCN(C(=O)Cc4ccccn4)C[C@H]23)cc1	none
O=C(Cc1ccccn1)N1CCCCN2[C@H](CO)[C@H](c3ccc(-c4ccccc4)cc3)[C@H]2C1	none
O=C(Cc1ccccn1)N1CCCCN2[C@H](CO)[C@@H](c3ccc(Br)cc3)[C@H]2C1	T cruzi growth-1 105 | T cruzi growth-2 inactive | T cruzi growth-3 inactive | NIH3T3 tox inactive | 3T3 cytotox 2 inactive
N#Cc1cccc(-c2ccc([C@H]3[C@@H](CO)N4CCCCN(C(=O)Cc5ccccc5)C[C@@H]34)cc2)c1	T cruzi growth-1 110 | T cruzi growth-2 103 | T cruzi growth-3 inactive | NIH3T3 tox inactive | 3T3 cytotox 2 inactive
O=C(Cc1ccccn1)N1CCCCN2[C@H](CO)[C@H](c3ccc(-c4ccccc4F)cc3)[C@H]2C1	none
CN(C)CC#Cc1ccc([C@@H]2[C@H](CO)N3CCCCN(C(=O)Cc4ccccn4)C[C@@H]23)cc1	T cruzi growth-1 114 | T cruzi growth-2 inactive | T cruzi growth-3 inactive | NIH3T3 tox inactive | 3T3 cytotox 2 inactive
N#Cc1ccc(-c2ccc([C@H]3[C@@H](CO)N4CCCCN(C(=O)Cc5ccccc5)C[C@H]34)cc2)cc1	none
